FMDV antiviral: foot and mouth disease virus antiviral activity; FMDV antiviral cell-based qHTS; Potency, µM (highest dose often 57.9 µM), for the others: at the top dose activity change, negative = inhibition, actives largely listed as inhibitors; 1.2% of 410,000 active; calls by dose curve; tested in HEK293T cells; further: read-out not given here; potency means the concentration at half of the fitted maximal effect; nearly all actives have a fitted effect of over 45% in size
Lassa entry inh: inhibitors of Lassa virus binding or cell entry; Lassa virus pseudotype entry inhibition, cell reporter; 1.2% of 300,000 active; Potency, µM (doses to about 37.9 µM), inactives show at the top dose activity change, negative = inhibition, usual class: inhibitors; AID 540256; calls by dose curve; tested in HEK293 cells; further: potency means the concentration at half of the fitted maximal effect; nearly all actives have a fitted effect of over 50% in size
HCMV inh: blocks human cytomegalovirus replication | HFF cells, HCMV-luciferase reporter, 72 h; active compounds read low | 4.5% of 410,000 active | activity change, negative = inhibition, % at 57.5 µM; in the data active means activity change below about -60%; inconclusive means no clear call, values can overlap the other calls; inactive means above about -39%
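Two compound doses tested in HFFs infected with HCMV-luciferase, MOI 1 PFU/cell, 72 h at 37C. Lysate luminescence read with OneGlo; data normalized against buffer-only and 10uM Salinomycin inhibitor controls.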
MARV entry inh: Marburg virus entry inhibition; AID 540276; 1.8% of 300,000 active; Marburg virus pseudotyped entry inhibition, cell reporter; Potency, µM (top dose mostly 37.8 µM), for inactives: at the highest dose activity change, negative = inhibition, actives largely listed as inhibitors; calls by dose curve; tested in HEK293 cells; further: potency means the concentration at half of the fitted maximal effect
HCV inh: blocks hepatitis C virus | Huh7.5.1 HCVcc-Cre infection, luciferase reporter, 44 h | Potency, µM (highest dose often 41.8 µM), for the others: at the highest dose activity change, negative = inhibition, usual class: inhibitors | 3.4% of 340,000 active | AID 651820; active means well fitted inhibition curve with a large enough effect; inconclusive means small, poorly fitted or top-dose-only effect, or another doubt; inactive means no such curve, though single readings can be large or run the other way; further: potency means the concentration at half of the fitted maximal effect
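Infectious HCV cell culture screen: compound-treated cells (1,000/well, pre-plated 4 h) are infected with HCVcc-Cre at roughly 0.5 moi and grown 44 h. Infection is quantified by luciferase signal after 15 min substrate incubation at room temperature.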
The depositor's hits bear a star; ? = inconclusive; . = no result given; ! = repeats disagree; [ ] = remark or other dose. This is a sample that favours compounds with a hit; in the whole collection about 7.9% have one here. On the % scale 0 is the no-effect control and ±100 the full control effect.

SMILES	FMDV antiviral	Lassa entry inh	HCMV inh	MARV entry inh	HCV inh
COc1ccccc1/C=C/C(=O)N1CCN(S(=O)(=O)c2cc(C)ccc2C)CC1	-22.5%	.	-37.2	.	?
O=C(CCc1ccccc1)NCc1nc2cccnc2n1Cc1ccc(F)cc1	3.4%	-1.2%[46.1 µM]	?	.	.
COc1ccccc1Cn1c(-c2ccccc2OC)nc2ccccc21	?	19.2%	-67.6*	2.5%	0.9%
CCN(CC)S(=O)(=O)c1ccc(NC(=O)[C@H](CCSC)N2Cc3ccccc3C2=O)cc1	-15.0%	-17.1%[46.1 µM]	-25.6	-18.1%[46.1 µM]	.
Cc1cccc(OCc2nnc(SCC(=O)NC3CCCCC3)n2C)c1	-17.4%	?	?	26.3%[46.1 µM]	-1.6%
Cc1n[nH]c(=O)c2c(NC(=O)CSc3nc4ccccc4c(=O)n3CCCO)oc(C)c12	-18.7%	-5.1%	-86.7*	-11.5%[46.1 µM]	7.1%
COc1ccccc1CN1CC[C@@]2(CCCN(C(=O)c3cccn3C)C2)C1	-10.8%	.	.	.	.
O=C(C1CCN(c2ncnc3c2nc2n3CCCCC2)CC1)N1CCN(c2ccccc2F)CC1	?	-6.9%[46.1 µM]	-64.1*!	.	4.9%
Cc1ccccc1NS(=O)(=O)c1ccc(Br)s1	15.6%	-5.4%[46.1 µM]	15.8	0.9%[46.1 µM]	.
CC(=O)C1=C(C)OC(N)=C(C#N)C1c1cccnc1 (stereo not drawn)	7.5%	8.8%[46.1 µM]	43.7	-26.3%[46.1 µM]	13.6%
C1=C(CCNc2ncnc3nc[nH]c23)CCCC1	0.4%	-27.0%	0.7	-40.6%	10µM*
O=C(CCc1nc2ccccc2c(=O)[nH]1)Nc1nc(-c2cccs2)cs1	-1.1%	-17.6%	.	11.9%[46.1 µM]	?
COc1ccc(-c2nc3sc(CCNS(=O)(=O)c4c(C)cc(C)cc4C)c(C)n3n2)cc1	17.2%	-18.9%[46.1 µM]	-82.5*	.	.
CCOC(=O)C(NCc1ccc2c(c1)OCO2)(NC(=O)c1ccccc1)C(F)(F)F (stereo not drawn)	-20.5%	-12.3%	-61.2*	6.0%[46.1 µM]	9.5%
C[C@H]1CN(Cc2ccccc2)C(=O)[C@H]1CC(=O)Nc1ccccc1	.	-9.2%[46.1 µM]	.	.	.
C[C@@]12C(=O)Nc3ccc(F)cc3C(=O)N1[C@H]1c3cc(Br)ccc3OC[C@@H]1[C@@H]2c1ccccc1	-27.0%	.	-70.2*	.	?
O=C(NC1CCN(Cc2ccccc2)CC1)c1ccccc1OCc1ccccc1Cl	-29.2%	10µM*	-62.7*	?	?
COc1cc(C(=O)NN=Cc2ccc(N(C)C)cc2)cc(OC)c1OC	2.5%	.	-66.3*	.	.
O=C(Nc1onc2c1CCCC2)c1ccccc1	-4.2%	?	64.0	?	.
NC(=O)c1cc2cc(Cc3ccccc3Cl)ccc2oc1=O	5.7%	?	23.8	?	-10.8%
COc1ccc(-c2csc(NC(=O)C3COc4ccccc4O3)n2)cc1OC (stereo not drawn)	?	.	-8.5	.	11.2µM*
N#CC1=C(N)Oc2cc(Nc3ccccc3)ccc2C1c1ccncc1 (stereo not drawn)	?	?	9.8	17.8µM*	?
CCCCn1c(CN2CCN(c3cccc(Cl)c3)CC2)nc2c1c(=O)[nH]c(=O)n2C	-8.5%	?	-1.4	1.3µM*	?
CC1=C/C(=N\NC(=S)Nc2cccnc2)CC(C)(C)C1	0.0%	-12.0%	-71.9*	-7.0%[46.1 µM]	-13.6%
CCN(CC)c1ccc(Nc2nc(N3CCOCC3)c3ccccc3n2)cc1	?	18.3µM*	-96.2*	?	4.47µM*
SMILES	FMDV antiviral	Lassa entry inh	HCMV inh	MARV entry inh	HCV inh
CCOC(=O)N1CCN(C(=O)COC(=O)c2cc(Cl)c(O)c(Cl)c2)CC1	0.3%	-20.2%	-73.5*	6.0%[46.1 µM]	13.7%
CC(Oc1ccc(Cl)cc1Cl)C(=O)Nc1ccc(OCC(=O)O)cc1 (stereo not drawn)	-8.7%	13.2%[46.1 µM]	46.4	22.5%[46.1 µM]	10.5%
CCCn1c(NC(=O)c2ccc([N+](=O)[O-])o2)nc2ccccc21	-9.1%	-28.7%	-62.8*	?	?
OCCNCc1cc(Br)ccc1OCc1ccccc1Cl	?	-16.6%	-60.6*	?	?
CCC(Sc1nnc(-c2ccc(C)c(Cl)c2)n1CC)C(=O)Nc1nccs1 (stereo not drawn)	22.4µM*	?	?	?	?
CCS(=O)(=O)N1CCC(C(=O)Oc2ccc(C)c(C)c2)CC1	4.5%	.	-17.0	.	5.6%
O=C(NCC(NS(=O)(=O)OCC(Cl)(Cl)Cl)c1ccccc1)C(F)(F)F (stereo not drawn)	-8.2%	.	-74.5*	.	-16.9%
COc1ccc(-c2c(C)[nH]n3c(=O)c(Cc4ccccc4)c(C)nc23)cc1OC	-4.0%	?	-23.6	7.94µM*	?
CC(C)OCCCNC(=O)c1cn(C)c2ccc(S(=O)(=O)N3CCCCCC3)cc2c1=O	2.6%	6.9%[46.1 µM]	29.1	?	.
S=c1[nH]nc(-c2cccc(Cl)c2)n1/N=C/c1ccc(-c2ccccc2Br)o1	-7.1%	.	?	.	-29.5%
Cc1cccc(NC(=O)c2ccc3snnc3c2)c1C	1.1%	14.3%[46.1 µM]	-8.2	6.8%[46.1 µM]	.
CCN1CCCC1CNC(=O)c1ccccc1Cl (stereo not drawn)	-24.4%	-2.3%	-31.0	?	9.1%
CCc1ccc(C2N=C(N)Nc3nc4ccccc4n32)cc1 (stereo not drawn)	0.0%	?	-67.0*	-5.6%[46.1 µM]	.
CCS(=O)(=O)N1CCN(c2ccc(C(=O)NC34CC5CC(CC(C5)C3)C4)cc2[N+](=O)[O-])CC1	-20.7%	2.5%	-23.2	-3.8%	33.0%
CCc1cc2cc(C(=O)Nc3ccc(C)cc3)sc2s1	28.0%	?	-67.5*	-3.0%	-13.6%
Cc1cc(C)nc(N/N=C/c2ccco2)n1	13.3%	28.1%	28.1	17.7%	3.6%
O=C(c1ccc(COc2ccc(Cl)cc2)o1)N1CCN(Cc2ccc3c(c2)OCO3)CC1	.	?	-32.7	-21.5%	8.91µM*
Cn1c(NC(=O)c2ccccc2NC(=O)C(C)(C)C)nc2ccccc21	-17.5%	.	-25.4	.	7.08µM*
CCN(CC)CCN1C(=O)C(=O)/C(=C(/O)c2c(C)[nH]c(C(=O)OC)c2C)[C@@H]1c1ccc(OC)cc1	.	.	.	21.5%	.
Cc1ccccc1CN1C(=O)/C(=C\c2ccc(C(=O)NCCN3CCOCC3)cc2)Sc2ccccc21	0.0%	?	-26.8	?	?
C[C@@H]1CN([C@H](C)CO)C(=O)c2cccc(NC(=O)Nc3ccc(F)cc3)c2O[C@H]1CN(C)C(=O)Nc1ccc(C(F)(F)F)cc1	?	.	-61.2*	.	?
COc1cc(=O)n2c(c1C(=O)N(C)Cc1nonc1C)CCN(Cc1ccsc1)CC2	4.2%	.	.	.	.
CC(C)=CCCC(C)=CCON=C1C[C@@H](O)[C@@H](O)[C@@H]2[C@H]3C(=O)N(C[C@@H]4CCCO4)C(=O)[C@@H]3CC[C@H]12	.	.	.	21.6%[14.2 µM]	.
CCCNC(=O)c1cc(C2CCCN(C(=O)c3ccccc3)C2)on1 (stereo not drawn)	17.2%	.	44.6	.	.
Cc1nn(Cc2ccc(C(=O)Nc3ccccc3C(F)(F)F)o2)c(C)c1Br	-2.6%	?	-10.4	?	?
CC(C)(C)CC(C)(C)c1ccc(O)c(CN2CCN(CCC#N)CC2)c1	?	-29.7%	-17.4	?	1.5%
COc1cc(C(=O)O[C@H]2C/C(C)=C/CC[C@@]3(C)O[C@@H]3[C@H](O)[C@@H]2C(C)C)cc(OC)c1OC	-27.1%	.	1.0	.	?

Compound activity deposited in PubChem BioAssay by National Center for Advancing Translational Sciences (NCATS).
